The text below walks through data of PubChem BioAssay (NCATS).

Records with an inconclusive call do not appear. A number with no mark means an inactive call. Activity calls are given as the source filed them. Unless noted, calls follow the shape of the dose curve; as a rule, active = well fitted curve in the direction sought with a large enough effect; inconclusive = small, poorly fitted or top-dose-only effect, or another doubt; inactive = no such curve, though single readings can be large; an effect the other way counts as inactive or inconclusive. Positions of bridges follow the written chain, without caps; N, C: chain ends. Non-standard residues stand in square brackets, D forms with d. Residues, ends and D or L forms follow the SMILES beside them. *: point of attachment. X1 = CCC(C)C(N)C1=NC(C(=O)*)CS1; dOrn = NCCC[C@@H](N)C(=O)O

Assay [1] deals with Cellular tumor antigen p53 (Homo sapiens) (UniProt P04637). As to the kind of experiment: Primary qHTS for small molecule compounds that upregulate eGFP-tagged delta133p53alpha (in N-terminal) cells. (AID 2060322). Also: nearly all actives have a fitted effect of over 75% in size.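 As to activation: series mostly up to about 56 µM; 0% = DMSO vehicle and 100% = reference activator.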 The settings on record: NCI-H358 eGFP-delta133p53alpha fluorescence, 24 h; activation: stronger effect = higher value. Put shortly: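 NCI-H358 cells pre-induced 24 h with 10 ng/ml doxycycline to express N-terminal eGFP-delta133p53alpha, then dosed 24 h at 37C without doxycycline; fixed, Hoechst-stained, GFP intensity by laser scanning cytometry, normalized to DMSO (0%) and 57.5 uM 5-azacytidine (100%).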
Cellular tumor antigen p53 (Homo sapiens), sequence (P04637 whole entry, looked up): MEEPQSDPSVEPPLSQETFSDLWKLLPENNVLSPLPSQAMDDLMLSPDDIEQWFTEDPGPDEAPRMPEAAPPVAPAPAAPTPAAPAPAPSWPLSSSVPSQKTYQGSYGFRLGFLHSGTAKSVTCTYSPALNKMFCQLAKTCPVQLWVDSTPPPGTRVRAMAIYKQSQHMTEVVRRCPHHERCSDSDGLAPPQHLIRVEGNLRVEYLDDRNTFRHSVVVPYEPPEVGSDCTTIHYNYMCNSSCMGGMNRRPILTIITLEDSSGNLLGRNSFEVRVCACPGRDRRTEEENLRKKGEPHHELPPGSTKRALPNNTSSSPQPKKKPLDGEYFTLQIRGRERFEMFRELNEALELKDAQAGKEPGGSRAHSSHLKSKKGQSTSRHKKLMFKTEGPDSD

Assay [2] concerns the target Aldehyde dehydrogenase, mitochondrial (Homo sapiens) (UniProt P05091). As to the kind of experiment: qHTS for Inhibitors of the Aldehyde Dehydrogenase Family (ALDH2) Confirmatory screens (AID 2061303; active = well fitted inhibition curve with a large enough effect; title and protocol of this record describe different tests; also: nearly all actives have a fitted effect of over 45% in size). In general terms: qHTS replaces the single test concentration by a dilution series.
Assay [3] is described as follows: qHTS for Inhibitors of the Aldehyde Dehydrogenase Family (ALDH1A2, ALDH1A3, ALDH2, ALDH3A1) (AID 2061307). Also: nearly all actives have a fitted effect of over 50% in size. As to Potency: test system not described further here.
Assay [4] concerns the target Aldehyde dehydrogenase, mitochondrial (Homo sapiens) (UniProt P05091). As to the kind of experiment: qHTS for Inhibitors of the Aldehyde Dehydrogenase Family (ALDH2) Primary screen (AID 2061308). Also: nearly all actives have a fitted effect of over 55% in size.
The target of assay [5] is Retinal dehydrogenase 2 (Homo sapiens) (UniProt O94788). As to the kind of experiment: qHTS for Inhibitors of the Aldehyde Dehydrogenase Family (ALDH1A2) Confirmation screens (AID 2061314). Also: nearly all actives have a fitted effect of over 65% in size.
Assay [6] addresses Retinaldehyde dehydrogenase 3 (Homo sapiens) (UniProt P47895). As to the kind of experiment: qHTS for Inhibitors of the Aldehyde Dehydrogenase Family (ALDH1A3) Primary screen (AID 2061315).
Assay [7] concerns the target Aldehyde dehydrogenase 1A1 (Homo sapiens) (UniProt P00352). The assay is described as follows: qHTS for Inhibitors of the Aldehyde Dehydrogenase Family (ALDH1A1) Confirmatory screens (AID 2061316). Also: nearly all actives have a fitted effect of over 65% in size.
Assay [8] deals with Retinaldehyde dehydrogenase 3 (Homo sapiens) (UniProt P47895). As to the kind of experiment: qHTS for Inhibitors of the Aldehyde Dehydrogenase Family (ALDH1A3) Validation screen (AID 2061312). Also: nearly all actives have a fitted effect of over 45% in size.
The nature of assay [9]: BET inhibitor-based combinations targeting novel dependencies in MECOM-rearranged (r) AML: SET-2 cell line (AID 2202231). Also: nearly all actives have a fitted effect of over 35% in size. Conditions: SET-2 AML cells viability, CellTiter-Glo luminescence, 48 h; viability: stronger effect = lower value, concentration not given here. The gist of the method:
(§1)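 Readout: CellTiter-Glo luminescence. Exposure: 48 h, 11 concentrations, 500 cells/well. Metric: AUC and within-line Z-AUC after DMSO/empty-well normalization.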
On the technique in general: ATP-based viability assays read luminescence as a measure of living cells.

Assay [10] is described as follows: BET inhibitor-based combinations targeting novel dependencies in MECOM-rearranged (r) AML: OCI-AML3 cell line (AID 2202232). Also: nearly all actives have a fitted effect of over 35% in size. The settings on record: Potency: OCI-AML3 viability. Put shortly:
as §1

Assay [11] in a line: BET inhibitor-based combinations targeting novel dependencies in MECOM-rearranged (r) AML: MV-4-11 cell line (AID 2202233). Also: nearly all actives have a fitted effect of over 45% in size. The gist of the method: (§2)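 Seeding density was 500 cells/well, and drug exposure lasted 48 hr under standard culture conditions. Read-out used CellTiter-Glo reagent with a 15 min room-temperature incubation before luminescence measurement; AUC and Z-AUC summarize the normalized responses.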

Assay [12] can be described thus: BET inhibitor-based combinations targeting novel dependencies in MECOM-rearranged (r) AML: HNT-34 cell line (AID 2202234). Also: nearly all actives have a fitted effect of over 35% in size. The gist of the method:
as §2

Assay [13] can be described thus: BET inhibitor-based combinations targeting novel dependencies in MECOM-rearranged (r) AML: UCSD-AML1 cell line (AID 2202235). Also: nearly all actives have a fitted effect of over 40% in size. Put shortly:
as §2

Assay [14] is described as follows: BET inhibitor-based combinations targeting novel dependencies in MECOM-rearranged (r) AML: AML-194 cell line (AID 2202237; also: nearly all actives have a fitted effect of over 40% in size). The gist of the method:
as §1

The nature of assay [15]: BET inhibitor-based combinations targeting novel dependencies in MECOM-rearranged (r) AML: AML-191 cell line (AID 2202236; also: nearly all actives have a fitted effect of over 35% in size). The gist of the method: as §1
Assay [16] deals with Retinaldehyde dehydrogenase 3 (Homo sapiens) (UniProt P47895). As to the kind of experiment: qHTS for Inhibitors of the Aldehyde Dehydrogenase Family (ALDH1A3) Confirmatory screens (AID 2061311). Also: nearly all actives have a fitted effect of over 60% in size.
Potency is read from the fitted curve at half-maximal effect.

On to `Cc1nc2c(C#N)c[nH]n2c(=O)c1C(C)C`, for which, in assay [1], the activation is 23.5%. Also, the Potency result in [2], in assay [3], in assay [4], in assay [5], in [6] and in assay [7] was “inactive” each time.

Regarding `CN1CCN(C2=Nc3ccccc3Nc3ccc(O)cc32)CC1`, in assay [1], the activation was 1.91%. Further, the Potency result in [2], in assay [3], in [4], in assay [8], in assay [5] and in [7] was “inactive” in each case.

For the compound `CC1(COc2ccc3c(c2)ncn3-c2ccc3cccc(N4CCC(N)CC4)c3n2)COC1`, the Potency was 21300 nM (active) in assay [1]; 14200 nM (active) in assay [5]; 13200 nM (active) in assay [9]; 7420 nM (active) in [10]; 33.2 nM (active) in [11]; 5900 nM (active) in assay [12]. Further, the Potency in assay [13] was 4170 nM (active); in assay [14], 2350 nM (active). Moreover, the Potency result in assay [2], in assay [3], in assay [4], in [6] and in assay [7] was “inactive” throughout.

As to `COc1cc(Nc2ncc(F)c(Nc3ccc4c(n3)NC(=O)C(C)(C)O4)n2)cc(OC)c1OC`, the activation in [1] is 7.29%. Besides, the Potency entry in assay [2], in [3] and in assay [4] was “inactive” in each case. The Potency in assay [10] is 9340 nM (active); in [11] it was 148 nM (active); in assay [12] it was 1180 nM (active); in [13] it was 1480 nM (active); in assay [15], 5900 nM (active).

Take `CCC(C)C(N)C1=NC(C(=O)N[C@@H](CC(C)C)C(=O)N[C@H](CCC(=O)O)C(=O)N[C@H](C(=O)N[C@H]2CCCCNC(=O)[C@H](CC(N)=O)NC(=O)[C@@H](CC(=O)O)NC(=O)[C@H](Cc3cnc[nH]3)NC(=O)[C@@H](Cc3ccccc3)NC(=O)[C@H]([C@@H](C)CC)NC(=O)[C@@H](CCCN)NC2=O)[C@@H](C)CC)CS1` (some centres not stated) (X1-L[dE]IK[dOrn]I[dF]H[dD]N; lactam 4-C): in assay [12], the Potency result was “inactive”.

Turning to `C=CC(=O)Nc1cccc(Nc2nc(Nc3ccc(Oc4ccnc(C(=O)NC)c4)cc3)ncc2F)c1`, in assay [12], the Potency is 8330 nM (active).

For the compound `COC(=O)c1c(C)cc(OC(=O)c2c(C)cc(OC)cc2OC)cc1O[C@@H]1O[C@H](CO)[C@@H](O)[C@H](O)[C@H]1O`, the activation in assay [1] is -15.3%. Further, the Potency entry in assay [2], in assay [4] and in [6] was “inactive” in each case.

As to `O=C(NCCCCCCCCNC(=O)C(Cl)Cl)C(Cl)Cl`, the activation in assay [1] was -0.333%. In addition, the Potency in assay [3] is 8910 nM (active).

As for `Cc1ccc(NC(=O)N2CCN(c3nc(N)nc4sc(-c5cccnc5)nc34)CC2)cc1`, in assay [1], the activation is 26.7%. In addition, the Potency in assay [2] is 35.5 nM (active); in [16], 2520 nM (active); in assay [8], 2820 nM (active); in assay [5], 14100 nM (active); in [7] it was 28300 nM (active).

For `O=C(/C=C/c1ccc(O)c(O)c1)O[C@H]1[C@H](OC2CCCCC2O)O[C@H](CO)[C@@H](O)[C@@H]1O` (some centres not stated), in [1], the activation was 5.36%. The Potency entry in [3] and in assay [4] was “inactive” throughout. Further, the Potency in assay [16] is 11000 nM (active).

In the case of `COCC(=O)NC/C=C/c1ccc2ncnc(Nc3ccc(Oc4ccc(C)nc4)c(C)c3)c2c1`, in [1], the activation is 0%. The Potency in assay [3] was 7120 nM (active). The Potency result in assay [4], in assay [16], in assay [5] and in [6] was “inactive” in each case.

Consider `CC(CC(C)O[C@@H]1O[C@H](CO)[C@@H](O)[C@H](O)[C@H]1O)OC(=O)/C=C/c1ccc(O)cc1` (some centres not stated), for which the activation in assay [1] was 3.82%. The Potency entry in assay [2], in [4], in assay [5] and in assay [6] was “inactive” throughout.

Regarding `COc1cc([C@H]2c3cc(O)c(OC)cc3C[C@@H](CO[C@@H]3O[C@H](CO)[C@@H](O)[C@H](O)[C@H]3O)[C@@H]2CO)ccc1O`, the activation in assay [1] is 9.82%. Also, the Potency result in [2], in [4] and in assay [5] was “inactive” throughout.

On to `C=CC(=O)N1CCN(C(=O)CNc2cc(I)c(Cl)cc2O)CC1`, for which the activation in assay [1] was 8.59%. In addition, the Potency in assay [3] is 2250 nM (active); in assay [16] it was 1790 nM (active); in assay [8] it was 7080 nM (active); in assay [5], 28300 nM (active); in assay [6], 2820 nM (active); in [7], 2830 nM (active). The Potency result in [4] was “inactive”.

Consider `O=C(O)c1cc(O[C@@H]2O[C@H](CO[C@@H]3OC[C@@H](O)[C@H](O)[C@H]3O)[C@@H](O)[C@H](O)[C@H]2O)c2ccccc2c1O`, for which, in assay [1], the activation was 9.92%. Moreover, the Potency result in assay [2] was “inactive”. Further, the Potency in assay [16] is 1380 nM (active); in assay [5], 2460 nM (active); in assay [6], 2820 nM (active); in [7], 693 nM (active).

`Cc1[nH]c(/C=C2\C(=O)Nc3cc(-c4ccccc4)ccc32)c(C)c1CCC(=O)O`: the activation in assay [1] is -26.3%. In addition, the Potency entry in [2], in assay [4], in assay [8], in assay [6] and in assay [7] was “inactive” in each case.

For the compound `O=c1nc(-c2ccccn2)sc2ccccc12`, the activation in assay [1] is -10.5%. Besides, the Potency result in assay [2], in [5] and in assay [6] was “inactive” each time. The Potency in [4] is 15800 nM (active); in assay [8], 2820 nM (active); in [7], 1130 nM (active).

For `CC1=CC(=O)C(=C(C)C)CC2C(C)(O)CCC12O` (configuration not stated), the activation in [1] is -8.93%. In addition, the Potency result in [2], in [4], in assay [5], in assay [6] and in [7] was “inactive” in each case.

Regarding `Nc1cccc(CNC(=O)c2ccc(Oc3ccc(OCc4cccc(F)c4)cc3)nc2)c1`, the activation in assay [1] is -6.68%. In addition, the Potency result in assay [2], in assay [8], in [5] and in [6] was “inactive” each time.

Take `C=C1C(=O)OC2CC(C)=C(C(C)CCCO)C(O)C12` (configuration not stated): the activation in assay [1] is 7.14%. Further, the Potency result in assay [2], in assay [4], in assay [5] and in [6] was “inactive” throughout.
